Reference: PubChem BioAssay (Tox21)
Results filed as inconclusive are left out. Calls of active or inactive are those of the source. Unless noted, the call rests on the fitted dose curve; in most records, active means well fitted curve in the direction sought with a large enough effect in the repeat runs; inconclusive means weak or mixed curves; inactive means no such curve, though single readings can be large; an effect the other way counts as inactive or inconclusive.

How the values were obtained:
[1] = qHTS assay to identify small molecule antagonists of the estrogen related receptor (ERR) signaling pathway from Tox21 library - cell viability counter screen (AID 1224834); further: nearly all actives have a fitted effect of over 30% in size
In short: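 Viability readout (CellTiter-Fluor fluorescence, 30 min at 37 C) multiplexed with the ERR assay; cells treated 17.5 h at 37 C with compounds delivered in DMSO.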

[2] = target: Luciferin 4-monooxygenase (Photinus pyralis) (UniProt P08659); assay: qHTS assay to identify small molecule inhibitors of firefly luciferase (AID 1224835); further: nearly all actives have a fitted effect of over 25% in size; further: potency means the concentration at half of the fitted maximal effect
In short: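 Quantitative HTS format; KM concentrations of both substrates. Purified P. pyralis FLuc activity quantified from luminescence images.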

[3] = qHTS assay to identify small molecule antagonists of the constitutive androstane receptor (CAR) signaling pathway - cell viability counter screen (AID 1224837); further: nearly all actives have a fitted effect of over 45% in size
In short: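 Fluorescence from CellTiter-Fluor served as the viability signal. Human hepatoma HepG2 cells stably bearing hCAR and CYP2B6-2.2kb received compound plus CITCO (50 nM final) for 23 hr.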

[4] = target: Nuclear receptor subfamily 1 group I member 3 (Homo sapiens) (UniProt Q14994); assay: qHTS assay to identify small molecule agonists of the constitutive androstane receptor (CAR) signaling pathway (AID 1224839);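 further: HepG2 cells stably carrying human CAR and a CYP2B6 luciferase reporter; nearly all actives have a fitted effect of over 15% in size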
In short: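 Luminescence read-out (ONE-Glo, 30 min, room temperature) from double-stable HepG2-CYP2B6-hCAR cells exposed 24 h to 15-point compound series in presence of 0.75 uM PK11195 final.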

[5] = qHTS assay to identify small molecule antagonists of the estrogen related receptor signaling pathway with the pleiotropic PPARgamma coactivator (PGC) from Tox21 10K library - cell viability counter screen (AID 1224840; active means well fitted cell-killing curve with a large enough effect in the repeat runs, not every such curve was filed as active; further: nearly all actives have a fitted effect of over 40% in size)
In short: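 Compounds in DMSO, alongside positive and negative controls, were pinned onto PGC/ERR cells (2,000 per well). Exposure lasted 17.5 hours at 37 C, followed by a 30-minute CellTiter-Fluor incubation and fluorescence reading.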

[6] = target: Thyrotropin receptor (Homo sapiens) (UniProt P16473); assay: qHTS assay to identify small molecule agonists of the thyroid stimulating hormone receptor (TSHR) signaling pathway (AID 1224843; calls by dose curve; further: nearly all actives have a fitted effect of over 45% in size)
In short: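 TSHR-expressing HEK293 cells (800 per well) were exposed to compounds for 30 min at room temperature. cAMP was then detected by HTRF competition with cAMP-d2 and anti-cAMP cryptate, read after 1 h at room temperature. Fifteen concentrations, triplicate.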

[7] = qHTS assay to identify small molecule agonists of the hypoxia (HIF-1) signaling pathway - cell viability counter screen (AID 1224844; calls by dose curve; further: nearly all actives have a fitted effect of over 50% in size; further: potency means the concentration at half of the fitted maximal effect)
In short: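 Luminescent ATP content (CellTiter-Glo, 30 min, room temperature) served as the viability measure in HRE-bla ME-180 cells exposed to compounds for 17 hrs in low-serum medium (0.5% dialyzed FBS).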

[8] = qHTS assay to identify small molecule agonists of H2AX (AID 1224845; active means well fitted activation curve with a large enough effect in the signal ratio in the repeat runs, not every such curve was filed as active; the % refers to the signal ratio)
In short: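 Wild-type CHO-K1 cells plated overnight, then exposed 3 hr at 37C to compounds at 15 concentrations (0.76% DMSO). Lysed, then HTRF anti-pH2AX(S139)-cryptate/anti-H2AX-d2 detection after 24 hr at room temperature; emissions 665 and 620 nm.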

[9] = qHTS assay to identify small molecule agonists of H2AX - cell viability counter screen (AID 1224847; calls by dose curve; further: top concentration of the series differs between compounds; nearly all actives have a fitted effect of over 30% in size)
In short: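 CHO-K1 wt, 1000 cells/well, o/n 37C; cpds 15 conc, 3 h 37C, 0.76% DMSO; CellTiter-Glo, 30 min RT, luminescence.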

[10] = qHTS RealTime-Glo MT Cell Viability Assay in HepG2 cells - 24 hour (AID 1224867); further: nearly all actives have a fitted effect of over 50% in size
In short: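 HepG2 cells (600/well) were dispensed with RealTime-Glo reagents, incubated 5 h at 37 °C, then treated with compounds in DMSO for up to 40 h. Nonlytic NanoLuc luminescence reflecting viable cells was read at each stated time point.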

[11] = qHTS RealTime-Glo MT Cell Viability Assay in HEK293 cells - 32 hour (AID 1224868); further: top concentration of the series differs between compounds; nearly all actives have a fitted effect of over 50% in size
In short: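 HEK293 cells seeded with NanoLuc/prosubstrate reagent, rested 5 h at 37 C, then dosed and kept at 37 C up to 40 h. Nonlytic real-time luminescence from viable cells read at 0, 8, 16, 24, 32 and 40 h.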

[12] = A CellTox Green Cytotoxicity Assay to monitor cytotoxicity in HEK293 cells - 0 hour (AID 1224869); further: nearly all actives have a fitted effect of over 50% in size
In short: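 Each value comes from one timepoint of a single continuous run in which HEK293 cells with CellTox Green were exposed to compound for up to 40 h at 37 C, dye fluorescence rising with cell death.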

[13] = qHTS assay to identify small molecule agonists of the estrogen related receptor signaling pathway with the pleiotropic PPARgamma coactivator (PGC) from Tox21 10K library (AID 1224842); further: nearly all actives have a fitted effect of over 15% in size
In short: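 PGC/ERR reporter cells (NTP line) were seeded 2,000 per well, rested 6 h at 37 C/5% CO2, then pin-dosed with compounds in DMSO for 18 h at 37 C; luciferase read by One-Glo luminescence after 30 min at room temperature.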

[14] = qHTS assay to identify small molecule agonists of the hypoxia (HIF-1) signaling pathway (AID 1224846; active means well fitted activation curve with a large enough effect in the signal ratio in the repeat runs, not every such curve was filed as active; the % refers to the signal ratio)
In short: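 Measured by blue/green FRET after loading CCF4-AM: beta-lactamase expressed from a hypoxia response element in ME-180 cells. Test agents were delivered in DMSO and left 17 hrs; cells had been plated 5 hrs earlier in low-serum (0.5% dialyzed FBS) medium.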

[15] = qHTS assay to identify small molecule agonists of the estrogen related receptor (ERR) signaling pathway from Tox21 library (AID 1224849; calls by dose curve; further: nearly all actives have a fitted effect of over 15% in size); conditions: ERR reporter cell line, ONE-Glo luciferase, 18 h; at 92.4 µM (top of the series) unless noted
In short: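 We plated ERR reporter cells, waited 6 h, added compounds in DMSO by pin tool and incubated them 18 h at 37 C. ONE-Glo was then added and luminescence read after 30 min.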

[16] = qHTS assay to identify small molecule agonists of the constitutive androstane receptor (CAR) signaling pathway - cell viability counter screen (AID 1224836); further: nearly all actives have a fitted effect of over 45% in size
In short: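 Viability read-out: CellTiter-Fluor fluorescence after 23 h compound exposure at 37 C/5% CO2 in double-stable HepG2-CYP2B6-hCAR cells, with PK11195 present at 0.75 uM final; compounds tested in 15-point titration.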

[17] = target: Nuclear receptor subfamily 1 group I member 3 (Homo sapiens) (UniProt Q14994); assay: qHTS assay to identify small molecule antagonists of the constitutive androstane receptor (CAR) signaling pathway (AID 1224838);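 further: HepG2 cells stably expressing hCAR with CYP2B6 luciferase reporter stimulated by CITCO; nearly all actives have a fitted effect of over 40% in size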
In short: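 Quantitative HTS in double-stable HepG2-CYP2B6-hCAR cells. After 4 h plating, cells get compound (15 concentrations) and CITCO at 50 nM final, incubate 24 h at 37 C, then ONE-Glo luminescence is read.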
On the % scale 0 is the no-effect control and ±100 the full control effect.

Sequence of Thyrotropin receptor (Homo sapiens) (P16473 whole entry, looked up): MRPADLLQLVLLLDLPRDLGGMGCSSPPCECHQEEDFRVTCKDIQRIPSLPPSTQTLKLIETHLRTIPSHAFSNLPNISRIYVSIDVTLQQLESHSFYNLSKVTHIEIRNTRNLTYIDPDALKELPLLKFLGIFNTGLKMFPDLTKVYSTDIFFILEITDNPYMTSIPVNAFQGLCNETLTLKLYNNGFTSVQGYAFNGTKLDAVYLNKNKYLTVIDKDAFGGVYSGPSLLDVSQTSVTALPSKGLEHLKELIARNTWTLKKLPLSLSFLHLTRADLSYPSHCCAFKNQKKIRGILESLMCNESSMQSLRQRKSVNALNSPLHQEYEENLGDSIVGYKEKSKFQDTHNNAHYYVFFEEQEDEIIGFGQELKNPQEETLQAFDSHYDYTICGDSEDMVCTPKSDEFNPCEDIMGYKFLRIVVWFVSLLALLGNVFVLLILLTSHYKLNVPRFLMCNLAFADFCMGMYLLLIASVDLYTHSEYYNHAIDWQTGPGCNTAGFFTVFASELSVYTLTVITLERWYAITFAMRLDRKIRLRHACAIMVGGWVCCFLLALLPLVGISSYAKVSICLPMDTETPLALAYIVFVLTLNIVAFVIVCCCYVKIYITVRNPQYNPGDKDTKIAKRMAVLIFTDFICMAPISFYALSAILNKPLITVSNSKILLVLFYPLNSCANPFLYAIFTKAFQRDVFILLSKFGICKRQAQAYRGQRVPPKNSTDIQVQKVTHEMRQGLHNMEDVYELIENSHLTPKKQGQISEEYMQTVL
Sequence of Luciferin 4-monooxygenase (Photinus pyralis) (P08659 whole entry, looked up): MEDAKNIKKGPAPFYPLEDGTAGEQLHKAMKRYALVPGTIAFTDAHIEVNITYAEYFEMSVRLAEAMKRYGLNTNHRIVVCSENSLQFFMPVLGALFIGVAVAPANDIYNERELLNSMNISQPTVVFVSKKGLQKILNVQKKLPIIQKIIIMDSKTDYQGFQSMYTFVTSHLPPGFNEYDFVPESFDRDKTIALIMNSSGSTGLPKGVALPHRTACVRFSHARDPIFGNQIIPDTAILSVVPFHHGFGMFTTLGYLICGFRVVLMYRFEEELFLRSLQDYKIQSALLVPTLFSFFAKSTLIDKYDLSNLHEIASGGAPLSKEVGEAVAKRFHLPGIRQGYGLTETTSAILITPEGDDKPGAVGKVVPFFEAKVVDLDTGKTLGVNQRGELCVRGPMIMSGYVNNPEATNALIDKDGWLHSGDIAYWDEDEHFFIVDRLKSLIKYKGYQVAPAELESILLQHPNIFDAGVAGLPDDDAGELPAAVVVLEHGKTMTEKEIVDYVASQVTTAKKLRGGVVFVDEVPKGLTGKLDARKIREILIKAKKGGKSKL
Sequence of Nuclear receptor subfamily 1 group I member 3 (Homo sapiens) (Q14994 whole entry, looked up): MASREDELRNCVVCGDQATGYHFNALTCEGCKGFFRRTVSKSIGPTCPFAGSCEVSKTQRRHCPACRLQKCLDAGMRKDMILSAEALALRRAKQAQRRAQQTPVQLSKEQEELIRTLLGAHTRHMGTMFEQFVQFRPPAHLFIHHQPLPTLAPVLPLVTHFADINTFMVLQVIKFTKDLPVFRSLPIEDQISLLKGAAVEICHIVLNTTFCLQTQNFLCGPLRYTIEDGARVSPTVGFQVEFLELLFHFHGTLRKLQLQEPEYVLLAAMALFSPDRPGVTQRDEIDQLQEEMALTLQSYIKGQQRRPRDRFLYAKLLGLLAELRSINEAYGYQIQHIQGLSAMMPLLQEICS

NC(=O)c1cc[n+](CC2=C(C(=O)[O-])N3C(=O)[C@@H](NC(=O)Cc4cccs4)[C@H]3SC2)cc1
inactive: Potency [1] | Potency [2] | Potency [3] | Potency [4] | Potency [5] | Potency [6] | Potency [7] | Potency [8] | Potency [9] | outcome [10] | Potency [11] | Potency [12]

CCOc1ccc(NC(C)=O)cc1N
inactive: Potency [1] | Potency [2] | Potency [3] | Potency [5] | Potency [13] | Potency [6] | Potency [8] | outcome [14] | Potency [9] | activity change, positive = activation [15] 8.88% | outcome [10] | Potency [11] | Potency [12]

CC(Cc1ccccc1)(NC(=O)CN)c1ccccc1 (configuration not stated)
inactive: Potency [1] | Potency [2] | Potency [3] | Potency [5] | Potency [6] | Potency [7] | Potency [8] | outcome [14] | Potency [9] | outcome [10] | Potency [11] | Potency [12]

CC(C(=O)O)c1ccc2c(c1)Cc1cccnc1O2 (configuration not stated)
inactive: Potency [1] | Potency [2] | Potency [16] | Potency [5] | Potency [6] | Potency [8] | outcome [14] | Potency [9] | outcome [10] | Potency [11] | Potency [12]

NC(=O)c1ccccc1
inactive: Potency [1] | Potency [2] | Potency [3] | Potency [17] | Potency [4] | Potency [6] | Potency [8] | Potency [9] | outcome [10] | Potency [11] | Potency [12]

CCOC(C)OCC
inactive: Potency [1] | Potency [2] | Potency [16] | Potency [5] | Potency [7] | Potency [8] | outcome [14] | Potency [9] | outcome [10] | Potency [11] | Potency [12]

O=C(O)c1ccc(O)c(O)c1
inactive: Potency [1] | Potency [2] | Potency [3] | Potency [17] | Potency [4] | Potency [5] | Potency [6] | Potency [7] | outcome [14] | Potency [9] | outcome [10] | Potency [11] | Potency [12]

CC1(C)CC(=O)CC(C)(C)N1
inactive: Potency [1] | Potency [2] | Potency [16] | Potency [6] | Potency [7] | Potency [8] | outcome [14] | Potency [9] | outcome [10] | Potency [11] | Potency [12]

CCCCCCOC(=O)c1ccccc1
inactive: Potency [1] | Potency [3] | Potency [17] | Potency [4] | Potency [13] | Potency [6] | Potency [8] | Potency [9] | activity change, positive = activation [15] 5.95% | outcome [10] | Potency [12]
active: Potency [2] 15.9 µM | Potency [7] 19.5 µM
